Screening results as filed in PubChem.
A selection: hits, their analogues and other compounds. The true share with any hit is near 4.2%.
D1 antagonist: antagonists of human D1 dopamine receptor; P21728; HEK293 TREx D1 cells, calcium flux, dopamine EC80; hits give low values; activity change, negative = inhibition, % at 10 µM; 360,000 tested, 3.2% active; in the data active means activity change below about -30%; further: on the % scale 0 is the no-effect control and ±100 the full control effect
Target sequence (P21728 whole entry, looked up): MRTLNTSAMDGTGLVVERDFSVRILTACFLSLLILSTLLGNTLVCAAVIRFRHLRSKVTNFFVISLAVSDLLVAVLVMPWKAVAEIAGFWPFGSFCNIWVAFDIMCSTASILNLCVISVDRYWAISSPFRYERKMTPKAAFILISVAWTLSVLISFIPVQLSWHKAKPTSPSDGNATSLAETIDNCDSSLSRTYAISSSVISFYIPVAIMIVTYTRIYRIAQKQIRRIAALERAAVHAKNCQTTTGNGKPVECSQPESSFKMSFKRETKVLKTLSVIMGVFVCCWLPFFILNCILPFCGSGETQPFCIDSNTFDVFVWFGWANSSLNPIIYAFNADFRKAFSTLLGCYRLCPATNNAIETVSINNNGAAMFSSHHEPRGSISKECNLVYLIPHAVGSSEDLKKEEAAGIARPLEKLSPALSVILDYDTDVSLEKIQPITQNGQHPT
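Antagonism measured as reduced calcium response to an EC80 dopamine addition following 180 s compound pre-read; cells were inducible HEK293 Trex D1 plated overnight at 30 C, read kinetically at 1 cycle/sec.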
D1 potentiator: enhances dopamine response at the human D1 receptor; HEK293 TREx D1 cells, calcium flux, dopamine EC20 potentiation; potentiation, % at 10 µM; 360,000 tested, 0.036% active; AID 504651; in the data active means potentiation above about 30%; further: 0% is about no effect
TRPV1 PAM: potentiators of human vanilloid receptor 1 (TRPV1); TRPV1-expressing cells, Fluo-8 calcium influx, capsaicin EC20 potentiation; 320,000 tested, 0.02% active; Q8NER1; potentiation, % at 8.33 µM; AID 540277; in the data active means potentiation above about 80%; inconclusive means between about 30% and that limit; further: 0% is about no effect
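Cells expressing TRPV1 were dye-loaded with Fluo-8 and read kinetically: 10 s baseline, 3 min after compound (agonist portion), then 2 min after EC20 capsaicin (allosteric enhancer portion). Calcium-bound dye fluorescence at 480/520 nm.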
D1 ag: activates the human D1 dopamine receptor; 360,000 tested, 1% active; activation, % at 2 µM; HEK293 T-REx D1 cells, calcium flux, agonist mode; in the data active means activation above about 30%; further: 0% is about no effect
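Agonism was scored from calcium flux recorded over 180 s (1 read/s) after pintool compound addition, following a 10-cycle baseline. Cells were inducible force-coupled HEK293 TREx D1, plated overnight at 30 C and loaded with no-wash calcium dye.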
TRPV1 ag: activates the human vanilloid receptor TRPV1 | TRPV1-expressing cells, Fluo-8 calcium influx, agonist mode | activation, % at 8.33 µM | 320,000 tested, 0.19% active; in the data active means activation above about 80%; inconclusive means between about 30% and that limit; further: 0% is about no effect
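Fluo-8 calcium influx in TRPV1-expressing cells, kinetic read (ex 480/em 520 nm). Compound added and read 3 min for agonist activity, followed by capsaicin at EC20 final and 2 min further read for enhancement.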
Active calls of the source: *; i = inactive; ? = inconclusive; nt = no result given; ! = not confirmed by another sample.

SMILES	D1 antagonist	D1 potentiator	TRPV1 PAM	D1 ag	TRPV1 ag
O=C(CCN1C(=O)/C(=C\c2cccs2)SC1=S)Nc1ccc(C(=O)O)cc1	-6.7	-1.1	26.6	3.0	2.5
COCc1nn2c(N)c(-c3ccccc3)cnc2c1-c1ccccc1	-35.0*	-6.7	-6.4	1.8	12.1
COc1cc(/C=C(/C#N)C(=O)Nc2ccc(C)cc2)ccc1Oc1nc(Cl)ncc1F	-30.5*	-5.2	-25.9	6.9	18.3
O=C(Nc1cccc(F)c1)c1ccc2c(c1)N(Cc1ccccc1)C(=O)c1ccccc1S2(=O)=O	21.1	-0.6	nt	8.6	nt
Cc1noc(C)c1S(=O)(=O)Nc1ccc(C(=O)Nc2ccc(C(C)C)cc2)cc1	-6.4	-0.9	nt	0.3	nt
c1ccc(Cn2nnc3c(NCCN4CCOCC4)ncnc32)cc1	-30.8*	-17.2	0.3	2.5	2.0
O=S(=O)([O-])CCC[n+]1c(/C=C\Nc2ccccc2)oc2ccc(-c3ccccc3)cc21	-3.4	-0.8	-3.6	122.6*	?
O=C(NNc1ccccc1[N+](=O)[O-])Nc1ccc(Cl)c(Cl)c1	-27.4	3.5	-6.8	14.0	1.2
COc1ccc(OCc2nnc(SCC(=O)N3c4ccccc4Sc4ccc(Cl)cc43)o2)cc1	-2.9	-0.1	11.7	6.5	-2.4
Cc1cc(N2CCN(C)CC2)ccc1NC(=O)c1cccc(S(=O)(=O)N2CCc3ccccc3C2)c1	-87.3*	-12.4	-4.7	15.7	-3.1
Cc1ccc(NC(=O)Cc2ncon2)cc1Cl	-44.8*	-2.9	4.7	1.0	4.5
COc1ccccc1NC(=O)CSc1nc2ccccc2c(=O)n1C	-33.7*	40.5*	6.7	17.1	11.2
COc1ccc(CNc2oc(COc3ccc(Cl)cc3)nc2C#N)cc1	-30.0*	-7.0	17.5	3.9	7.1
COc1ccc(-c2nc3cc(NC(=O)COc4ccccc4C)ccc3o2)cc1	-54.1*	3.8	nt	9.5	nt
O=C(CCc1nc2ccccc2c(=O)[nH]1)OCc1cccc(C(F)(F)F)c1	-11.1	-3.4	8.4	0.4	1.5
Cc1oc(-c2ccc(Cl)cc2)nc1CN1CCC(C(=O)NCCCN2CCN(c3cccc(Cl)c3)CC2)CC1	-45.1*	-3.4	nt	48.9*	nt
CC(C)(c1ccccc1)c1ccc(OCCn2cnc3ccccc3c2=O)cc1	4.9	6.1	11.2	33.5*	8.5
Cc1ncsc1CCC(=O)N1CCCC(Nc2ccc(C(C)C)cc2)C1 (stereo not given)	-7.1	-0.8	0.0	5.0	83.7*
COc1ccc(Cl)cc1NC(=O)Cn1c(=O)n(Cc2cccs2)c(=O)c2cccnc21	-20.8	-4.1	nt	2.7	nt
COc1ccc(NC2CCCN(C(=O)CCN3Cc4ccccc4C3=O)C2)cc1 (stereo not given)	-93.6*	-3.0	-15.1	2.4	19.3
O=Cc1ccc(N2CCCC2)c([N+](=O)[O-])c1	6.9	0.5	10.1	1.3	-0.2
CCOC(=O)c1c(C)oc2nc(C)nc(NCCCN3CCN(c4ccccc4OC)CC3)c12	-4.0	-4.1	nt	-0.5	nt
O=C(CNC(=O)c1ccc(F)cc1)N/N=C/c1cc(Br)ccc1OC(=O)/C=C/c1ccco1	-45.2*	-14.8	13.2	4.4	-0.4
COc1ccc(CCNC(=O)Cn2nc(-c3ccc(Cl)cc3)ccc2=O)cc1OC	-19.2	-1.4	nt	-2.5	nt
Cc1cccc(Nc2nn3c(=O)c4cc5c(cc4nc3s2)OCO5)c1	36.3	-1.3	nt	0.9	nt
SMILES	D1 antagonist	D1 potentiator	TRPV1 PAM	D1 ag	TRPV1 ag
O=C(Nc1nnc(-c2cccnc2)s1)c1cccs1	5.2	0.7	2.5	1.6	-1.8
Cc1ccc(-n2ncc3c(NCCc4ccccc4)ncnc32)cc1	-49.9*	-1.6	nt	-3.1	nt
Cc1cc2c(s1)c1cnn(Cc3ccc(F)c(F)c3)c(=O)c1n2C	1.3	4.3	nt	-0.6	nt
Cc1ccc(N2CCN(Cc3nnc(-c4ccccc4F)o3)CC2)c(C)c1	-50.1*	-3.5	nt	11.2	nt
O=c1c(N2CCc3ccccc3C2)csc2ccc(F)cc12	4.7	-2.4	nt	12.6	nt
O=C1N(Cc2cccc(Cl)c2)C[C@@H]2C[C@@H](c3ccc4nonc4c3)N3CCC[C@@]123	-36.0*	-5.0	-7.1	8.3	0.5
COc1cc(C2CC(=O)N(Cc3cccc(F)c3)c3ccccc3S2)cc(OC)c1OC (stereo not given)	-11.7	-5.5	nt	12.3	nt
CCOc1ccc(NC(=O)N2CCC(c3ccc(C)cc3)C2)cc1 (stereo not given)	-30.9*!	-6.0	-13.2	0.6	?
Cc1c(NC(=O)/C(C#N)=C/c2ccc(-c3ccc(Cl)c(Cl)c3)o2)c(=O)n(-c2ccccc2)n1C	-21.9	-11.8	-0.5	-0.3	-7.3
N#Cc1c(Cl)cccc1Oc1ccc([S+](=O)([O-])N2CCN([S+](=O)([O-])c3c(F)cccc3F)CC2)cc1	-16.0	-4.8	nt	1.4	nt
Clc1ccccc1-c1nnc(-c2ccccc2CNc2ccc(Br)cc2)o1	-2.8	0.3	nt	2.3	nt
Cn1c(SCC(=O)NCc2ccco2)nnc1-c1ccccc1	-53.3*	-8.5	-5.1	0.6	2.4
CN(C(=O)CSc1nnc(-c2ccccc2F)o1)C1CCCCC1	-1.0	0.1	nt	6.8	nt
O=C(OCc1nc2ccccc2s1)C1CCN(S(=O)(=O)c2cccs2)CC1	-3.9	-5.8	0.0	9.5	12.6
Cn1c(=O)c2cc(C(=O)Nc3cccc(C#N)c3)sc2c2ccccc21	-5.4	-1.6	nt	0.8	nt
O=S(=O)(c1ccc(NC(=S)N2CCN(c3ccccc3F)CC2)cc1)N1CCOCC1	-31.4*	-11.5	-3.9	10.8	12.1
CCNC(=S)Nc1cccc(NC(=O)c2ccccc2O)c1	-35.8*	-3.2	-9.6	0.9	0.2
CCCCC[n+]1ccn(-c2nc3ccccc3nc2[N-]S(=O)(=O)c2ccccc2)c1	-1.7	-0.1	-4.6	-0.1	7.3
Cc1ccc(-n2nc(C)c3nc(CCC(=O)Nc4ccc(F)cc4)c(=O)n(C)c32)cc1	-12.4	-0.5	nt	1.5	nt
Cc1ccc(-c2noc(CCC(=O)NCCCN3CCN(c4cccc(Cl)c4)CC3)n2)cc1	-73.0*	-8.9	12.3	82.3*	-3.9
Cc1ccc(/C=N/Nc2cc(C)nc(NCc3ccccc3)n2)cc1	-10.0	-5.7	-15.8	2.0	-0.7
COC(=O)CNC(=O)c1cccc(Cl)c1	-31.6*	-4.0	-0.1	4.3	0.3
CC(C)c1ccc(NC2CCCN(C(=O)c3ccco3)C2)cc1 (stereo not given)	4.7	1.7	-17.6	1.3	97.5*
COC(=O)c1ccc(NC(=S)NCCc2ccccc2C)cc1	-35.7*	-4.5	-10.5	23.5	?
CC(C)(C)N(NC(=O)Nc1ccc(Cl)c(Cl)c1)C(=O)c1ccccc1	-27.1	-0.9	7.4	33.4*	3.2
